Compound activity deposited in PubChem BioAssay by National Center for Advancing Translational Sciences (NCATS).
CHX counter – Cycloheximide Counterscreen for Small Molecule Inhibitors of Shiga Toxin. cell reporter, cycloheximide protein synthesis inhibition counterscreen. max response, %. 12% of 300,000 active. AID 2314, 2010; in the data active means max response mostly above about 13%, no sharp cut-off; inactive means mostly below about 14%; further: read at 38.3 µM for the half of the compounds with a filed dose; 0% is about no effect
AMA1-RON2 inh – qHTS for Inhibitors of AMA1-RON; Towards Development of Antimalarial Drug Lead: Primary Screen | Plasmodium falciparum AMA1 (3D7) - RON2 peptide interaction | AlphaScreen AMA1-biotinylated RON2 peptide binding | Potency, µM (highest dose often 58.2 µM), inactives show at the top dose activity change, negative = inhibition, usual class: inhibitors | 0.2% of 360,000 active;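 further: potency means the concentration at half of the fitted maximal effect; 0% = vehicle wells and -100% = peptide control; nearly all actives have a fitted effect of over 45% in size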
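AMA1 (3D7) with his tag at 25 nM final met compounds first, then biotinylated RON2 peptide at 25 nM; detection used donor plus acceptor beads, 10 µg/mL apiece, read by AlphaScreen after 30 min at room temperature.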
SARS PLP yeast – qHTS of Yeast-based Assay for SARS-CoV PLP; S. cerevisiae expressing SARS-CoV PLpro, growth rescue; Potency, µM (titrated, usually from 32.9 µM), inactives show top-dose activity, positive = growth rescue, most hits filed as activators; 0.19% of 330,000 active; calls by dose curve; further: potency means the concentration at half of the fitted maximal effect; 0% is about no effect; nearly all actives have a fitted effect of over 55% in size
Pf growth 96h – Primary qHTS for delayed death inhibitors of the malarial parasite plastid, 96 hour incubation; P. falciparum luciferase reporter growth, 96 h; Potency, µM (doses to about 28.7 µM), without a hit: at the top dose activity change, negative = inhibition, hits mostly inhibitors; 6.9% of 320,000 active; AID 504834, 2011; further: potency means the concentration at half of the fitted maximal effect; on the % scale 0 is the no-effect control and ±100 the full control effect
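Erythrocytes infected with luciferase-expressing P. falciparum were dispensed at 2% hematocrit and 0.05% parasitemia (final), then incubated with compounds 96 hours at 37 C in 5% CO2. Luminescence after detection reagent addition reported growth.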
Shiga toxin inh – A qHTS for Small Molecule Inhibitors of Shiga Toxin; Vero cells, Shiga toxin protein synthesis inhibition reporter; AID 2315, 2010; inhibition, % at 38.7 µM; 9.2% of 290,000 active; in the data active means inhibition mostly above about 28%, no sharp cut-off; inactive means mostly below about 43%; further: 0% is about no effect
Pf growth 48h – Primary qHTS for delayed death inhibitors of the malarial parasite plastid, 48 hour incubation | 5.9% of 310,000 active | Potency, µM (top dose mostly 28.7 µM), for the others: at the top dose activity change, negative = inhibition, actives largely listed as inhibitors | AID 504832, 2011 | P. falciparum luciferase growth in erythrocytes, 48 h; further: potency means the concentration at half of the fitted maximal effect; on the % scale 0 is the no-effect control and ±100 the full control effect
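Luminescence readout; reporter = integrated firefly luciferase in P. falciparum. RBC culture at 2% hematocrit, 0.1% parasitemia final, 37 C/5% CO2; decreased signal taken as growth inhibition.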
* = called active by the depositor; ? = inconclusive; · = no result shown; + = active, no number. Only some compounds are listed: those with a hit (about 19% of all), similar ones and a draw of the others. Unless noted, the call rests on the fitted dose curve; in most records, active means well fitted curve in the direction sought with a large enough effect; inconclusive means small, poorly fitted or top-dose-only effect, or another doubt; inactive means no such curve, though single readings can be large; an effect the other way counts as inactive or inconclusive.

SMILES | CHX counter | AMA1-RON2 inh | SARS PLP yeast | Pf growth 96h | Shiga toxin inh | Pf growth 48h
COc1ccc(OC)c(CCNC(=O)CCc2nnc3ccc(N4CCCC4)nn23)c1 | -0.9 | 6.7% | 2.5% | ? | -2.4 | 1.4%
N/C(=N\OC(=O)c1cccs1)c1cccc([N+](=O)[O-])c1 | 36.0* | 10.7% | -9.1% | 129.6% | 84.6* | 218.5%
CC(Sc1nc(NCc2ccccc2)nc(N(C)C)n1)C(=O)Nc1ccccc1 (stereo not drawn) | -1.3 | -2.1% | 3.4% | 5.22µM* | -8.9 | ?
CC1(C(=O)Nc2ccc3c(c2)OCO3)CCN1Cc1ccccc1OC(F)F (stereo not drawn) | · | -21.2% | · | · | · | ·
C#CCOCCOCCOCCNc1nc(N2CCN(C(=O)Cn3cc(CC(C)O)nn3)CC2)nc(N2CCN(C(=O)[C@H]([C@@H](C)O)n3cc(CCCCN)nn3)CC2)n1 (stereo partly drawn) | · | -1.5% | · | · | · | ·
CC1=C(C(=O)OCc2ccccc2)C(c2ccc3ccccc3c2)NC(=O)N1CCCCCC(=O)O (stereo not drawn) | -2.4 | -3.0% | -0.7% | 10.4µM* | -14.9 | ?
CC(C)c1ccc(O)c(N)c1 | 29.6* | 42.0% | -3.9% | 2.94µM* | 67.0* | ?
CCOc1ccc(CCNC(=O)CCn2cccc2)cc1OCC | -3.3 | -8.4% | 9.8% | 1.65µM* | -5.2 | ?
CCNc1oc(COc2ccccc2F)nc1C#N | 25.7* | -4.5% | 2.6% | · | 106.6* | 53.7%
O=C1CSC(=S)N1c1ccc(F)cc1 | -1.2 | · | -1.2% | 19.0% | -12.0 | -4.1%
COc1ccc(CN(C)C[C@H]2OCCCC[C@@H](C)Oc3ccc(NS(C)(=O)=O)cc3C(=O)N([C@H](C)CO)C[C@@H]2C)cc1 | · | 9.6% | · | · | · | ·
CCOC(=O)/C(=C\C=C\c1ccccc1)NC(=O)c1ccccc1 | 5.8 | 23.6% | 8.5% | -7.8% | 8.5 | 21.5%
CC(C)c1ccc(/C=C/c2ccc(=O)n(C)n2)cc1 | 26.6* | 5.6% | -0.4% | 144.5% | 92.9* | 147.2%
CC1CN(c2nnc(NC(=O)c3ccccc3)s2)CC(C)O1 (stereo not drawn) | 23.2 | -1.5% | -6.7% | 42.2% | 62.1* | 20.0%
O=C(Nc1ccc(NC(=O)c2cccs2)cc1)c1cccs1 | 42.6* | -0.3% | 0.2% | 13.3% | 82.7* | 58.6%
COc1ccc(CCNC(=O)C2CC(O)CN2S(=O)(=O)c2ccc(Cl)cc2)cc1OC (stereo not drawn) | · | 13.6% | 4.1% | · | · | ·
Cc1ccc(C)c(S(=O)(=O)N2CCCC2CNC(=O)C(=O)NC2CC2)c1 (stereo not drawn) | · | 0.5% | 2.1% | -0.1% | · | ?
COc1ccc(NC(=O)c2ccc(-c3ccccc3Cl)o2)cc1 | 42.8* | 5.9% | 2.8% | 69.6% | 33.8 | 63.2%
CC(C)(C)c1ccc(C(=O)N2[C@H](COCc3ccccc3)C=CS2(=O)=O)cc1 | · | 19.9% | · | · | · | ·
NS(=O)(=O)c1ccc(Nc2nc(-c3ccc(F)cc3)cs2)cc1 | 14.2 | -16.0% | -1.5% | -16.4% | 17.2 | 30.4%
CCN(CC)CCN(C(=O)Cn1nnc(-c2ccc(OC)c(OC)c2)n1)C(C(=O)NC1CCCC1)c1ccc(F)cc1 (stereo not drawn) | -3.7 | -3.6% | -4.0% | -23.0% | -12.9 | ·
O=C(CCCOc1ccccc1)N1CCN(S(=O)(=O)c2ccccc2)CC1 | · | -1.4% | 13.3% | -7.3% | · | -23.9%
O=[N+]([O-])c1ccccc1S(=O)(=O)N1CCN(Cc2ccsc2)CC1 | 4.3 | -24.9% | 0.5% | -6.8% | 41.5 | -19.2%
COCCCN1CC(=O)N2C(c3cccc(C)c3)c3[nH]c4ccccc4c3C[C@H]2C1=O (stereo partly drawn) | -6.4 | 0.0% | 1.2% | ? | -1.5 | 9.28µM*
C=CCc1cccc(/C=N/NC(=O)CNc2ccccc2)c1O | -1.1 | 122.1% | · | ? | 13.7 | ?
N#Cc1ccc(CSc2nnc(-c3cccc(S(=O)(=O)N4CCCCC4)c3)o2)cc1 | 7.4 | 2.7% | -3.9% | ? | -6.7 | 13.1µM*
CSCCNCc1c(C(=O)N2CCOCC2)nc2c(C)cccn12 | -2.5 | 9.1% | 0.2% | ? | -25.9 | 7.2%
COc1ccc(C)c2sc(N(CCCN(C)C)C(=O)CS(=O)(=O)c3ccc(F)cc3)nc12 | · | -5.5% | · | ? | · | ?
